In PubChem BioAssay AID1159580 (chemical genetic matrix, 2015):
In all, about 5,500 compounds went through this assay and about 2,000 (36%) were called active. Roughly 18% stayed inconclusive and do not appear here. Rule as the data show it: active = normalized growth mostly below about 0.91 (no sharp cut-off); inconclusive = no clear call, values can overlap the other calls; inactive = mostly above about 0.92. Some of the results follow.

Test: chemical genetic growth profiling, strain panel (AID 1159580);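 also: tested at 20 µM; growth read once vehicle control cultures reached saturation at 30 °C; 1 = growth at the plate median or of vehicle wells; lower values mean less growth of the strain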
Conditions: S. cerevisiae deletion strains, growth OD
[1] = locus YHR030C, strain SLT2, stronger effect = lower value
[2] = locus YJL095W, strain BCK1, stronger effect = lower value

Measured: normalized growth

Cc1c(O)cc(O)c2c(=O)c(-c3ccc(O)cc3)coc12
inactive: locus YBR021W, strain FUR4, stronger effect = lower value 1.01 | locus YBR229C, strain ROT2, stronger effect = lower value 1 | locus YCL029C, strain bik1, stronger effect = lower value 1.02 | locus YDL035C, strain GPR1, stronger effect = lower value 1.01 | locus YDL074C, strain BRE1, stronger effect = lower value 1.01 | locus YDL101C, strain DUN1, stronger effect = lower value 1.01 | locus YDL185W, strain tfp1, stronger effect = lower value 1.01 | locus YDL192W, strain arf1, stronger effect = lower value 1.02 | locus YDR101C, strain arx1, stronger effect = lower value 1 | locus YDR150W, strain NUM1, stronger effect = lower value 0.997 | locus YDR162C, strain NBP2, stronger effect = lower value 1 | locus YDR318W, strain mcm21, stronger effect = lower value 1 | locus YDR388W, stronger effect = lower value 1.01 | locus YDR502C, strain sam2, stronger effect = lower value 1.01 | locus YEL061C, strain CIN8, stronger effect = lower value 0.993 | locus YER110C, stronger effect = lower value 1.02 | locus YER155C, strain BEM2, stronger effect = lower value 1.01 | locus YER167W, strain BCK2, stronger effect = lower value 1 | locus YGL078C, strain dbp3, stronger effect = lower value 1.01 | locus YGL086W, strain mad1, stronger effect = lower value 1.02 | locus YGL248W, strain PDE1, stronger effect = lower value 1 | locus YGR078C, strain PAC10, stronger effect = lower value 0.978 | locus YGR135W, strain pre9, stronger effect = lower value 1.03 | locus YGR229C, strain SMI1, stronger effect = lower value 0.987 | locus YGR252W, strain gcn5, stronger effect = lower value 0.983 | [1] 1 | locus YHR079C, strain IRE1 (second series), stronger effect = lower value 1 | locus YHR094C, strain hxt1, stronger effect = lower value 1 | locus YHR129C, strain ARP1, stronger effect = lower value 1 | locus YHR200W, strain rpn10, stronger effect = lower value 1.01 | locus YIL066C, strain RNR3, stronger effect = lower value 0.995 | locus YIL073C, strain SPO22, stronger effect = lower value 1.07 | locus YIL125W, strain kgd1, stronger effect = lower value 0.996 | locus YIR030C, strain dcg1, stronger effect = lower value 1.01 | [2] 0.998 | locus YJL134W, strain LCB3, stronger effect = lower value 1 | locus YJL168C, strain set2, stronger effect = lower value 1 | locus YJL187C, strain SWE1 (second series), stronger effect = lower value 0.991 | locus YJR043C, strain POL32, stronger effect = lower value 0.997 | locus YJR075W, strain HOC1, stronger effect = lower value 0.99 | locus YKL009W, strain mrt4, stronger effect = lower value 0.99 | locus YKL068W, stronger effect = lower value 1 | locus YKL085W, strain MDH1 (second series), stronger effect = lower value 0.994 | locus YKL085W, strain MDH1, stronger effect = lower value 0.994 | locus YKL190W, strain CNB1, stronger effect = lower value 0.986 | locus YKR001C, strain vps1, stronger effect = lower value 0.992 | locus YLR039C, strain RIC1, stronger effect = lower value 1.18 | locus YLR058C, strain SHM2, stronger effect = lower value 0.993 | locus YLR102C, strain apc9, stronger effect = lower value 1.01 | locus YLR262C, strain YPT6, stronger effect = lower value 1.21 | locus YLR268W, strain sec22, stronger effect = lower value 1.01 | locus YLR330W, strain CHS5, stronger effect = lower value 1.01 | locus YLR342W, strain FKS1 (second series), stronger effect = lower value 1.02 | locus YLR371W, strain rom2, stronger effect = lower value 1.01 | locus YLR418C, strain cdc73, stronger effect = lower value 0.95 | locus YML016C, strain PPZ1, stronger effect = lower value 1.01 | locus YML032C, strain rad52, stronger effect = lower value 0.995 | locus YML124C, strain tub3, stronger effect = lower value 1.02 | locus YMR078C, strain ctf18, stronger effect = lower value 1.01 | locus YMR223W, strain ubp8, stronger effect = lower value 1.01 | locus YMR263W, strain SAP30, stronger effect = lower value 0.989 | locus YMR307W, strain GAS1, stronger effect = lower value 0.993 | locus YNL067W, strain RPL9B, stronger effect = lower value 0.986 | locus YNL153C, strain GIM3, stronger effect = lower value 0.979 | locus YNL233W, strain BNI4, stronger effect = lower value 0.979 | locus YNL250W, strain rad50, stronger effect = lower value 1.01 | locus YNL271C, strain bni1, stronger effect = lower value 1.02 | locus YNL298W, strain CLA4, stronger effect = lower value 1.01 | locus YNL307C, strain MCK1, stronger effect = lower value 1.01 | locus YNR052C, strain pop2, stronger effect = lower value 1.01 | locus YOL012C, strain htz1 1.03 | locus YOL147C, strain pex11, stronger effect = lower value 0.998 | locus YOR061W, strain CKA2, stronger effect = lower value 1 | locus YOR069W, strain VPS5, stronger effect = lower value 1.01 | locus YOR136W, strain idh2, stronger effect = lower value 0.999 | locus YOR144C, strain elg1, stronger effect = lower value 1 | locus YOR184W, strain ser1, stronger effect = lower value 0.988 | locus YOR316C, strain cot1, stronger effect = lower value 1.02 | locus YPL055C, strain LGE1, stronger effect = lower value 0.944 | locus YPR119W, strain clb2, stronger effect = lower value 1 | locus YPR141C, strain kar3, stronger effect = lower value 1.02 | locus YPR163C, strain tif3, stronger effect = lower value 1 | locus YPR167C, strain met16, stronger effect = lower value 1.03 | strain wtn01, stronger effect = lower value 1.01

COc1cc2oc3cc(OC)c(OC)c(CC=C(C)C)c3c(=O)c2c(OC)c1CC=C(C)C
inactive: [1] 0.934 | locus YHR079C, strain IRE1, stronger effect = lower value 0.927 | [2] 0.918 | locus YJR066W, strain TOR1, stronger effect = lower value 0.885 | locus YLR113W, strain HOG1, stronger effect = lower value 0.895 | locus YNL183C, strain NPR1, stronger effect = lower value 0.862 | locus YOR231W, strain MKK1, stronger effect = lower value 0.905 | locus YPL256C, strain CLN2, stronger effect = lower value 0.955
